Assay results as given in PubChem BioAssay AID1508642 (National Center for Advancing Translational Sciences (NCATS), 2021).
Out of some 43,000 compounds screened, about 200 (0.47%) were called active. Inconclusive results (about 12%) are left out. The sample as a whole holds a higher share of actives than the screen did. A number with no mark means an inactive call. Calls come from the whole dose curve; as a rule, active = well fitted cell-killing curve with a large enough effect; inconclusive = small, poorly fitted or top-dose-only effect, or effect the other way; inactive = flat fitted curve, though single readings scatter.

Assay: Cell viability qHTS assay in S16 Pmp22-F2sN cells; note: nearly all actives have a fitted effect of over 65% in size
Conditions: S16 Pmp22-F2sN Schwann cells (luciferase reporters placed in the Pmp22 gene) viability, CellTiter-Glo, 24 h; series mostly up to 57.5 µM; activity change, negative = cytotoxicity: at the top concentration
Source text: Assay Provider: Jim Inglese Ph.D. National Center for Advancing Translational Science, National Institutes of Health, Rockville, MD CMT is a heterogeneous group of neurological disorders that affect approximately 1 in 2,500 people. In particular, the most common form of CMT, CMT1A is genetically linked to the duplication of the PMP22 gene which leads to Schwann cell overexpression, thus manifesting itself as a typical case of dose-sensitive diseases. To identify small molecule compounds that can mediate the expression of PMP22 we developed a phenotypic assay screening strategy by utilizing genome editing techniques to construct Schwann cell lines containing novel reporter technology to monitor the transcriptional or translational regulation of PMP22. For high sensitivity we use a bioluminescent reporter system embedded in the 3' UTR of the PMP22 gene (S16(c9) Pmp22-F2sN) to identify compounds that inhibit gene expression. […] We can further discriminate the effect of all transcriptionally active molecules on PMP22 translation or stability with an assay that incorporates a short NLuc peptide (HiBiT) at the C-terminus of expressed PMP22 (S16(f8) PMP22-HiBiT) allowing alpha complementation and luminescence detection of membrane-associated PMP22 protein. These assays were screened against the NCATS Sytravon Library Collection. Miniaturization of these assays to 1536-well plate format for quantitative high throughput screening (qHTS) yielded rich data sets immediately from the qHTS assay (S16(c9) Pmp22-F2sN), when compared with data from a cell viability assay (Cell TiterGlo) to identify compounds that decreased the output signals through cellular toxicity to streamline the selection process of actives for subsequent characterization using the HiBiT assay (S16(f8) PMP22-HiBiT).
Cell viability assay in S16 Pmp22-F2sN cells PROTOCOL TABLE (format as described by Inglese J, Shamu CE and Guy RK. 2007) SEQUENCE No. (e.g., 1, 2, 3, etc.); […] (e.g., Cells, Incubation, Reagent, etc.); VALUE and DESCRIPTION. 1. Cells. Add 500-1,000 cells in 4 uL in growth media (DMEM High Glucose, No Phenol Red media + 10% heat-inactivated FBS + 1% Pen/Strep supplemented media) per well into Greiner 1536-well white/solid bottom high base, TC-treated plates. 2. Compounds. Library compounds and controls added at 23nL per well, transferred by Pin Tool. 3. Incubation. Incubate plates at 37C, 5% CO2, 95% RH for 24 h. 4. Reagent. Add 3uL CellTiter-Glo per well of Greiner 1536-well plates. 5. Incubation. Incubate plates at room temperature for 15 min., protect from light. 6. Detector. FLuc luminescence measured using CCD-based camera (Viewlux). NOTES (numbers refer to Sequence numbers above; values are from representative experiments) 6. Luminescence Read: Clear filter; Exposure = 1 sec, Gain = High, Speed = Slow, Binning = 2X REFERENCES: 1. Inglese J, Shamu CE and Guy RK, Reporting data from high throughput screening of small molecule libraries, Nature Chemical Biology, 2007, 3(8): 438-441. doi.org/10.1038/nchembio0807-438 2. Yasgar A, Shinn P, Jadhav A, Auld DS, Michael S, Zheng W, Austin CP, Inglese J and Simeonov A, Compound Management for Quantitative High-Throughput Screening. J. Assoc. Lab. Auto., 2008, 13: 79-89. doi: 10.1016/j.jala.2007.12.004
% is set by controls: 0 for no effect and ±100 for the full control effect; potency is the fitted concentration of half-maximal effect.

Compound | activity change, negative = cytotoxicity [%] | Potency
CC(=O)c1ccc(NC(=O)CCc2nc(-c3ccc(C)cc3)no2)cc1 | -13.9 | –
CC(C)(C)OC(=O)N1CCC(c2c(C(=O)NCCc3ccsc3)cnn2-c2ccc(F)cc2F)CC1 | -27.8 | –
O=C(NCCc1ccccc1)c1cnc2sc(N3CCCC3)nn2c1=O | 13.1 | –
CCOc1ccccc1CNC(=O)c1cnc2c(-c3ccc(OCC)c(OCC)c3)c(C)nn2c1C | -2.71 | –
COc1ccc(-c2onc(C)c2C)cc1S(=O)(=O)NCc1cccs1 | -12.4 | –
CCOc1ccc(C(NC(=O)c2cc(OC)c(OC)c(OC)c2)c2cc(Cl)c3cccnc3c2O)cc1 (configuration not stated) | – | 1.78 µM (active)
COc1cc(C(=O)N(Cc2ccc(C(C)C)cc2)C2CCS(=O)(=O)C2)cc(OC)c1OC (configuration not stated) | -17.4 | –
CCc1nnc(SCc2c(F)cccc2Cl)c2cc3sccc3n12 | 17.7 | –
CCOc1cc(C2C(C(=O)Nc3ccc(OC)cc3)=C(C)Nc3nc(SC)nn32)ccc1O (configuration not stated) | -26.7 | –
COc1ccccc1CNC(=O)c1ccc(CS(=O)c2ccccc2Cl)o1 (configuration not stated) | -6.85 | –
CCCNC(=O)C1CCN(c2nc3ccc(C)cc3[nH]2)CC1 | 12.1 | –
O=C(/C=C/c1cn(CC(O)CN2CCc3ccccc32)c2ccccc12)c1ccc(Br)cc1 (configuration not stated) | 2.02 | –
Cc1ccc(Cn2c(=O)n(Cc3nc(-c4ccccc4)no3)c(=O)c3cc4c(cc32)OCO4)cc1 | 4.79 | –
CCN(CC)S(=O)(=O)c1ccc2c(c1)nc(CN(C)C(=O)Nc1ccc(Cl)cc1)n2C | -1.34 | –
Cc1cccc(-n2ncc(C(=O)N3CCC(C)CC3)c2C2CCN(C(=O)OC(C)(C)C)CC2)c1 | -0.159 | –
CCOc1ccc(N(CC)C(=O)C2CCN(S(=O)(=O)c3cccc4nonc34)CC2)cc1 | 17 | –
O=C(CCc1nc(CN2CCN(S(=O)(=O)c3ccc(Br)cc3)CC2)no1)N1CCCCC1 | -20.1 | –
CCN(CC)CCNC(=O)Cn1ncc2c3ccccc3n(Cc3ccccc3C)c2c1=O | -15.4 | –
CCC(CC)C(=O)N1CCc2cc(OC)c(OC)cc2C1COc1ccc(F)cc1 (configuration not stated) | 0.184 | –

Compound | activity change, negative = cytotoxicity [%] | Potency
COC(=O)c1ccc(NC(=O)c2cc(S(=O)(=O)N3CCC(C)CC3)cn2C)cc1 | -14.5 | –
COc1ccc2c(c1)c(=O)c(C(=O)c1ccccc1)cn2CC(=O)Nc1ccc2c(c1)OCCO2 | -17.2 | –
Cc1cc(C)c2oc(C(=O)Nc3ccc(S(=O)(=O)N4CCCCCC4)cc3)cc(=O)c2c1 | 11.6 | –
CCC(Sc1nc2n[nH]c(C)c2c(=N)n1-c1ccccc1Cl)C(=O)N(CC)CC (configuration not stated) | -12.7 | –
Cc1ccccc1NC(=O)Cn1c(=O)n(CC2CCC(C(=O)NCCc3ccccc3)CC2)c(=O)c2ccccc21 (configuration not stated) | 16.1 | –
Cc1ccc(NC(=O)c2oc3ccccc3c2NC(=O)Cc2cccs2)cc1 | 10.9 | –
Cc1cc(F)ccc1NS(=O)(=O)c1ccc(-n2cccn2)cc1 | -14.3 | –
Cc1ccccc1C(=O)Nc1cc(C)c(O)c(-c2nc3ccccc3o2)c1 | 17 | –
CCN(CC)S(=O)(=O)c1ccc2c(c1)N(CC(=O)NCc1ccccc1)C(=O)CS2 | 3.95 | –
COc1ccccc1NC(=O)c1sc2nc(C)c(C(=O)Nc3ccc(Cl)cc3)c(-c3ccc(Br)cc3)c2c1N | – | 14.1 µM (active)
CCCCN(CC)CCCNC(=O)c1nn(C)c2c1CSc1ccccc1-2 | -3.98 | –
CN(C)c1ccc(C(CNS(=O)(=O)c2cc(F)ccc2F)N2CCOCC2)cc1 (configuration not stated) | -4.79 | –
Cn1ccc2cc(S(=O)(=O)N3CCCC(C(=O)NCc4ccccc4F)C3)ccc21 (configuration not stated) | -1.54 | –
COc1ccc(CCC(=O)NCc2ccc3c(c2)CCN3C(=O)c2ccc(F)cc2)cc1 | -1.18 | –
CCOc1ccccc1CNCc1c(C(=O)O)c(C)n(Cc2ccc(C)cc2)c1C | -0.973 | –
COc1ccc(-c2nc(CN3CCC(C(=O)NCCN(CC(C)C)CC(C)C)CC3)c(C)o2)cc1OC | -2.77 | –
COc1cc(CNC(=O)c2cc3n(n2)CCCN(Cc2cccc(F)c2)C3=O)cc(OC)c1OC | 4.68 | –
CCOc1ccc(CNC(=O)c2cc(-c3ccc(Cl)s3)nc3ccccc23)cc1 | 8.53 | –
O=C(NCc1ccc(F)cc1)c1ccc(Cn2c(SCc3ccc(F)cc3)nc3cccnc32)cc1 | -1.3 | –

Compound | activity change, negative = cytotoxicity [%] | Potency
CCCSc1ncc(Cl)c(C(=O)Nc2sc3c(c2C(=O)NCCOC)CCCC3)n1 | 1.52 | –
COc1ccccc1CNc1ccc(-c2nc(-c3ccccc3C)no2)cc1[N+](=O)[O-] | -0.135 | –
COc1ccc(N2CCN(S(=O)(=O)c3ccc(-c4coc(C)n4)cc3)CC2)cc1 | -6.43 | –
Cc1ccsc1CN(C(=O)c1oc2ccc(Br)cc2c1C)C1CCS(=O)(=O)C1 (configuration not stated) | -28.5 | –
Cc1ccccc1NC(=O)c1cc2c([nH]c1=O)CC(C)(C)CC2=O | 10.8 | –
O=C(CCn1c(=O)c2ccccc2n(Cc2ccc(Cl)cc2)c1=O)NCc1ccc2c(c1)OCO2 | 16.4 | –
COc1ccc(-n2c(SC)nc3sc4c(c3c2=O)CCN(C(C)=O)C4)cc1 | 2.85 | –
O=C(CC1C(=O)N(c2ccccc2)C(=O)N1CCc1cccs1)Nc1ccc(F)cc1 (configuration not stated) | -17.5 | –
COc1ccc(CC(=O)NCCc2sc3nc(-c4ccc(OC)cc4)nn3c2C)cc1 | -14.4 | –
COc1ccccc1C(=O)Nc1c(C(=O)Nc2ccc(C)cc2)oc2ccccc12 | 8.02 | –
COc1cc(OC)cc(C(=O)Nc2c(C(=O)Nc3ccc(F)cc3)oc3ccccc23)c1 | -0.156 | –
Cc1cccc2c1-c1sc(C(=O)Nc3ccc(F)cc3F)cc1CO2 | 4.55 | –
CCS(=O)(=O)N1CCc2cc(C(=O)N3CCN(c4ccccc4OC)CC3)ccc21 | -23.9 | –
Cc1ccc(C(=O)Nc2c(C(=O)NC(C)(C)C)oc3ccccc23)cc1 | 2.59 | –
Cc1ccc(-c2nnc(Nc3ccc(OCC(N)=O)cc3)c3ccccc23)cc1S(=O)(=O)NCC1CCCO1 (configuration not stated) | -1.93 | –
O=C(Nc1ccc(Br)cc1)c1cc2nc(-c3ccccc3)cc(-c3ccccc3)n2n1 | 5.96 | –
CC1CCCCN1CC(=O)N1CCCc2c1c(=O)oc1ccc(OCc3ccccc3)cc21 (configuration not stated) | 0.438 | –
CCc1ccccc1NC(=O)Cc1ccc(NC(=O)N2CCCCc3ccccc32)cc1 | 14.9 | –
Cc1cc2nc(-c3ccc(NC(=O)c4cc5ccccc5o4)cc3)oc2cc1C | -0.614 | –
